Mcl1-Noxa inh: Mcl-1/Noxa binding inhibitors, primary screen, biochemical, TR-FRET, 1536-well; TR-FRET Mcl-1/Noxa peptide binding, 2 h; 220,000 compounds, 1.5% hits; AID 1022, 2008; inhibition, % at 21.7 µM; Induced myeloid leukemia cell differentiation protein Mcl-1 (Homo sapiens), Q07820;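 active means compounds that cut the protein-peptide binding signal by more than 50% relative to plate controls in a single-dose test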;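 further: His-tagged Mcl-1 with rhodamine Noxa BH3 peptide and terbium anti-His antibody; 0% = Mcl-1 plus Noxa peptide wells and 100% = peptide-only wells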
Mcl-1 Bim block: inhibitors of Bim peptide binding to Mcl-1, primary screen, biochemical, bead-based flow cytometry, multiplex. inhibition, % at 10 µM. Bim peptide-Mcl-1 binding. 190,000 compounds, 0.1% hits. Induced myeloid leukemia cell differentiation protein Mcl-1 (Homo sapiens), Q07820; in the data active means inhibition above about 40%;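 further: 0% = no compound tracer wells and 100% = peptide blocker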
Mcl1-Bid inh: Mcl-1/Bid binding inhibitors, primary screen, biochemical, TR-FRET, 1536-well | AID 1021, 2008 | 220,000 compounds, 0.97% hits | Induced myeloid leukemia cell differentiation protein Mcl-1 (Homo sapiens), Q07820 | inhibition, % at 21.7 µM | TR-FRET Mcl-1/Bid-Dy647 peptide binding;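 active means compounds that cut the binding signal by more than half at the single screening dose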;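 further: His-tagged Mcl-1 with europium anti-His antibody binding Bid BH3 peptide; 0% = Mcl-1 plus peptide wells and 100% = peptide-only wells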
GLD-1 TGE inh: GLD-1/TGE RNA complex disruptors, primary screen, biochemical, fluorescence polarization; Female germline-specific tumor suppressor gld-1 (Caenorhabditis elegans), Q17339; purified GLD-1 + fluorescein TGE RNA; inhibition, % at 5.96 µM; 320,000 compounds, 0.44% hits; AID 2280, 2010;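 active means percent inhibition above a per-plate cutoff, the plate mean of test compounds plus 3 SD, cut at about 30% in these data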;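 further: 0% = DMSO wells with GLD-1 and probe and 100% = wells lacking GLD-1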
Target sequence (Q17339 whole entry, looked up): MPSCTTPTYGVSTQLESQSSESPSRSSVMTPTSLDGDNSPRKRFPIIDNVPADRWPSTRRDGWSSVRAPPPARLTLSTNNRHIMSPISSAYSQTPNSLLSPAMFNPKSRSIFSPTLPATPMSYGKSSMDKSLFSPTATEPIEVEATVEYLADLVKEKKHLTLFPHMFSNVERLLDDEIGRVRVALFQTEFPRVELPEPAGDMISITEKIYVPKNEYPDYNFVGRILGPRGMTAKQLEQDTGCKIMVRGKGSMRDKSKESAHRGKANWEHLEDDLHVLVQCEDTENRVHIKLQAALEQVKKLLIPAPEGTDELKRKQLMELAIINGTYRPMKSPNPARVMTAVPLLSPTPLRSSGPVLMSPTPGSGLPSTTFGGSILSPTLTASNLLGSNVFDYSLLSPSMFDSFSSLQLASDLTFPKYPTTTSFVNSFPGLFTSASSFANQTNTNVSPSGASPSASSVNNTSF
MCL1 BIM primary: inhibitors of MCL1 binding to BIM-BH3, primary screen, biochemical, fluorescence polarization; Induced myeloid leukemia cell differentiation protein Mcl-1 (Homo sapiens), Q07820; GST-MCL1 / FITC-Bim-BH3 fluorescence polarization; inhibition, % at 10.9 µM; 320,000 compounds, 0.68% hits; AID 2057, 2009;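 active means inhibition above the mean inhibition of all tested compounds plus 3 SD, set per campaign, cut at about 40% in these data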;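 further: 0% = DMSO wells and 100% = unlabeled Bim-BH3 peptide control; higher means more loss of mP so more displacement of Bim peptide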
Bcl-xL primary: inhibitors of human Bcl-xL, primary screen, biochemical, fluorescence polarization, HTS | GST-Bcl-xL / FITC-Bim BH3 peptide fluorescence polarization | 320,000 compounds, 0.7% hits | Bcl-2-like protein 1 (Homo sapiens), Q07817 | inhibition, % at 10.9 µM;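 active means inhibition above the mean of all tested compounds plus 3 SD, cutoff set per campaign, cut at about 30% in these data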;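 further: 0% = DMSO wells and 100% = unlabeled Bim-BH3 peptide competitor; inhibitors lower millipolarization by displacing the labeled peptide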
Target sequence (Q07817 whole entry, looked up): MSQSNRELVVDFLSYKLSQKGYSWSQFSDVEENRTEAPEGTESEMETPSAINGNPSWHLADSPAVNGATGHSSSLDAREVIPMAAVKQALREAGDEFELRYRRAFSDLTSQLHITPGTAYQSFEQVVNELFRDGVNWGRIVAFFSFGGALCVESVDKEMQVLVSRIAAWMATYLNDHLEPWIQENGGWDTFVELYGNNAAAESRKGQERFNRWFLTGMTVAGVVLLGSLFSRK
BCLXL inh confirm: Bcl-xL inhibitors blocking Bim BH3 binding, confirmation, counter-screen for MCL1 inhibitor project, biochemical, fluorescence polarization. AID 2166, 2009. shares compounds with MCL1 BIM primary. inhibition, % at 10.9 µM. GST-Bcl-xL / FITC-Bim BH3 peptide FP binding. 1,700 compounds, 54% hits;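 active means inhibition above a cutoff equal to the mean inhibition of all tested compounds plus 3 SD, cut at about 30% in these data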;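 further: 0% = DMSO wells and 100% = unlabeled Bim BH3 control peptide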
MCL1 BIM confirm: inhibitors of MCL1 binding to BIM-BH3, confirmation, biochemical, fluorescence polarization, triplicate. shares compounds with MCL1 BIM primary. GST-MCL1 / FITC-Bim-BH3 fluorescence polarization. inhibition, % at 10.9 µM. 1,700 compounds, 61% hits;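 active means inhibition above the average of all tested compounds plus 3 SD, cut at about 40% in these data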;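 further: 0% = DMSO wells and 100% = unlabeled Bim-BH3 control peptide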
GLD-1 TGE cf: GLD-1/TGE RNA binding inhibitors, retest, confirmation, biochemical, fluorescence polarization, triplicate; shares compounds with GLD-1 TGE inh; GLD-1/FL-TGE RNA fluorescence polarization; inhibition, % at 5.96 µM; 550 compounds, 10% hits; AID 2459, 2010;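 active means average inhibition across triplicates above the hit cutoff set in the primary screen, cut at about 32% in these data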;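 further: 0% = GLD-1 with RNA probe and DMSO and 100% = wells lacking GLD-1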
The depositor's hits bear a star; i = inactive; . = not tested or not shown; + = active, no number. Hits are enriched below; roughly 2.3% of the tested compounds scored in any of these assays.

SMILES	Mcl1-Noxa inh	Mcl-1 Bim block	Mcl1-Bid inh	GLD-1 TGE inh	MCL1 BIM primary	Bcl-xL primary	BCLXL inh confirm	MCL1 BIM confirm	others
N#CC(C#N)=Cc1ccc(C=C(C#N)C#N)cc1	-4.1	.	-16.7	.	.	.	.	.
CCCCCCn1c(O)c(C=Nc2ccccc2N2CCOCC2)c(=O)[nH]c1=S	-23.6	.	-18.6	-3.0	-2.4	-0.2	.	.
O=C(COc1ccc2c3c(c(=O)oc2c1)CCC3)N1C[C@H]2C[C@@H](C1)c1cccc(=O)n1C2	.	.	.	7.5	1.1	2.8	.	.
O=C1NC(=S)N(c2ccc(F)cc2)C(=O)/C1=C/c1ccco1	.	.	.	0.7	68.0*	79.3*	72.8*	62.4*
CC(C)c1ccccc1OCC(=O)N1CCCN(C)CC1	.	.	.	5.2	2.6	-0.6	.	.
OCCNc1c2c(nc3ccccc13)CCCC2	-10.8	1.0	-8.2	4.4	-0.3	2.8	.	.
CCOC(=O)[C@]1(C#N)[C@@H]2C=CC(C(C)=O)=CN2[C@@H](C(N)=O)[C@@H]1c1ccsc1	-3.5	-5.0	-43.9	54.1*	95.5*	88.2*	108.2*	145.2*
COc1cccc(-n2c(-c3ccoc3)nc3ccccc3c2=O)c1	12.3	-2.0	-20.6	-1.5	3.1	3.6	.	.
CCC(CO)NC(=O)C1C=C2c3cccc4[nH]cc(c34)CC2N(C)C1 (centres undefined)	16.8	.	-143.3	34.8*	46.7*	46.6*	96.1*	111.0*	GLD-1 TGE cf=8.7
CC(C)C[C@H]1C(=O)N2CCC[C@H]2[C@]2(O)O[C@](NC(=O)[C@@H]3C=C4c5cccc6[nH]cc(c56)C[C@H]4N(C)C3)(C(C)C)C(=O)N12	.	.	.	117.9*	+	149.4*	92.5*	113.8*
CC1(O)CCN2C(=O)CCc3cccc1c32 (centres undefined)	.	.	.	57.6*	66.4*	49.5*	8.1	9.5	GLD-1 TGE cf=2.4
COc1cccc(CNCCc2cccc(F)c2)c1OC	.	.	.	4.0	8.2	0.8	.	.
O=C(O)Cn1cc(/C=C2\C(=O)NC(=O)N(c3ccc(Cl)cc3)C2=O)c2ccccc21	.	.	.	-20.8	-19.9	-12.8	.	.
CN1CCN(c2nc(N)cc(=O)[nH]2)CC1	-14.4	.	31.9	-4.8	0.3	4.2	.	.
C=CCN1CC[C@@]2(C)c3cc(O)ccc3CC1[C@@H]2C	10.6	.	17.5	3.4	4.9	8.2	.	.
CN1C(=O)C(=Cc2cn(CC(=O)N3CCCC3)c3ccccc23)C(=O)N(C)C1=O	.	.	.	-4.7	-8.3	-0.3	.	.
CN(C)C1C(=O)C(C(N)=O)=C(O)C2(O)C(=O)C3=C(O)c4c(O)cccc4C(C)(O)C3C(O)C12 (centres undefined)	.	.	.	44.2*	105.0*	51.2*	32.6*	84.4*	GLD-1 TGE cf=0.4
COc1ccc(OC)c(N2C(=O)NC(=O)/C(=C/c3ccc([N+](=O)[O-])s3)C2=O)c1	68.8*	1.0	-15.0	-2.4	46.3*	26.1	76.5*	108.3*
C[n+]1c2ccccc2nc2ccc(NCCO)cc21	.	.	.	34.0*	81.8*	73.2*	77.9*	84.0*	GLD-1 TGE cf=14.1
COc1ccc(CC2(CCc3ccncc3)C(=O)NC(=O)NC2=O)cc1	-6.5	-6.0	-7.7	2.1	2.5	8.2	.	.
CC(=NCCC1=CCCCC1)c1c(O)n(C)c(=O)n(C)c1=O	14.1	3.0	1.3	6.6	0.2	2.2	.	.
CN1/C(=C\C=C\C2=[N+](C)c3ccc4ccccc4c3C2(C)C)C(C)(C)c2ccccc21	i	5.0	-167.5	179.3*	+	189.8*	165.6*	199.7*
CCS(=O)(=O)NCc1nnc2n1-c1ccc(Cl)cc1C(c1ccccc1)=NC2	14.6	-3.0	-9.3	-3.8	-2.4	-1.4	.	.
Cc1ccc(/C=C2\C(=O)NC(=S)N(c3cccc(F)c3)C2=O)o1	.	.	.	-7.5	-14.4	-19.3	.	.
O=C1C=C2C=C[C@@H]3CC2(O1)[C@H]1CCCCN31	.	.	.	-0.7	125.3*	4.5	3.1	4.1
SMILES	Mcl1-Noxa inh	Mcl-1 Bim block	Mcl1-Bid inh	GLD-1 TGE inh	MCL1 BIM primary	Bcl-xL primary	BCLXL inh confirm	MCL1 BIM confirm	others
CC[C@@H](CO)NC(=O)[C@@H]1C=C2c3cccc4c3c(cn4C)C[C@H]2N(C)C1	19.0	2.0	0.6	112.2*	171.4*	142.8*	28.5	41.5*	GLD-1 TGE cf=18.3
CN1C[C@H](CNC(=O)OCc2ccccc2)C[C@@H]2c3cccc4c3c(cn4C)C[C@H]21	5.8	0.0	-17.6	52.7*	66.9*	52.3*	23.8	39.1	GLD-1 TGE cf=5.9
COc1ccc(N2C(=O)/C(=C/c3cc(C)n(-c4ccc(C)cn4)c3C)C(=O)NC2=S)c(OC)c1	15.2	16.0	-26.2	0.1	5.4	15.0	.	.
CN1C[C@H](CO)C[C@@H]2c3cccc4[nH]cc(c34)C[C@H]21	.	.	.	21.5	17.4	19.9	.	.
S=P(NC1CCCCC1)(N1CC1)N1CC1	6.9	.	3.6	34.8*	48.4*	50.2*	.	.	GLD-1 TGE cf=0.7
C=CCn1c(O)c(C(C)=NC(C)c2ccccc2)c(=O)[nH]c1=O (centres undefined)	-5.9	.	-9.0	1.6	5.5	4.8	.	.
CCOc1ccc(-n2c(O)c(/C=C3\C=Nc4ccccc43)c(=O)[nH]c2=O)cc1	.	.	.	-23.2	78.8*	78.5*	6.0	-8.3
CNC(=O)Oc1cccc(-c2cn3cc(Cl)ccc3n2)c1	-7.6	-3.0	-79.0	-3.1	6.4	5.1	.	.
CN1CC[C@@]2(C)c3cc(O)ccc3N(C)C2O1 (some centres undefined)	.	.	.	39.1*	21.2	26.5	.	.	GLD-1 TGE cf=1.8
C[C@H]1CC2C3CC=C4C[C@@H](O)CC[C@]4(C)C3CC[C@]2(C)[C@H]1O (some centres undefined)	.	.	.	1.8	.	.	.	.

From PubChem BioAssay
